# Legend:
# Test in all cases: SPOT peptide array binding signal intensity (averaged, normalized) (arbitrary units (background-subtracted, floor 0; scale differs between SH3 domains)); higher = stronger binding of the SH3 domain to the peptide
# AgAbp1 = biological target: AgAbp1
# How it was run: (§1)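 Cellulose membranes carried synthetic 15-mer peptides with cysteines swapped for serines. These were incubated overnight at 4°C with 10 μg/ml of GST-fused SH3 domains from four yeast species in TBS-based blocking buffer. Binding signal, detected with anti-GST antibody and quantified in Genespotter, is the normalized, background-subtracted spot intensity averaged over replicates, in arbitrary units specific to each domain.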
# AgBbc1 = biological target: AgBbc1
# How it was run: as §1
# AgBem1-D1 = biological target: AgBem1-D1
# How it was run: as §1
# AgBzz1-D1 = biological target: AgBzz1-D1
# How it was run: as §1
# AgBzz1-D2 = biological target: AgBzz1-D2
# How it was run: as §1
# AgCyk3 = biological target: AgCyk3
# How it was run: as §1
# AgFus1 = biological target: AgFus1
# How it was run: as §1
# AgHof1 = biological target: AgHof1
# How it was run: as §1
# AgHse1 = biological target: AgHse1
# How it was run: as §1
# AgLsb1 = biological target: AgLsb1
# How it was run: as §1
# AgLsb4 = biological target: AgLsb4
# How it was run: as §1
# AgMyo5 = biological target: AgMyo5
# How it was run: as §1
# AgNbp2 = biological target: AgNbp2
# How it was run: as §1
# AgRvs167 = biological target: AgRvs167
# How it was run: as §1
# AgSho1 = biological target: AgSho1
# How it was run: as §1
# AgSla1-D1-D2 = biological target: AgSla1-D1-D2
# How it was run: as §1
# AgSla1-D3 = biological target: AgSla1-D3
# How it was run: as §1
# CaAbp1-D1 = biological target: CaAbp1-D1
# How it was run: as §1
# CaAbp1-D2 = biological target: CaAbp1-D2
# How it was run: as §1
# CaBbc1 = biological target: CaBbc1
# How it was run: as §1
# CaBem1-D1 = biological target: CaBem1-D1
# How it was run: as §1
# CaBzz1-D1 = biological target: CaBzz1-D1
# How it was run: as §1
# CaBzz1-D2 = biological target: CaBzz1-D2
# How it was run: as §1
# CaCyk3 = biological target: CaCyk3
# How it was run: as §1
# CaFus1 = biological target: CaFus1
# How it was run: as §1
# CaHof1 = biological target: CaHof1
# How it was run: as §1
# CaHse1 = biological target: CaHse1
# How it was run: as §1
# CaLsb1 = biological target: CaLsb1
# How it was run: as §1
# CaLsb4 = biological target: CaLsb4
# How it was run: as §1
# CaMyo5 = biological target: CaMyo5
# How it was run: as §1
# CaNbp2 = biological target: CaNbp2
# How it was run: as §1
# CaRvs167 = biological target: CaRvs167
# How it was run: as §1
# CaRvs167-3 = biological target: CaRvs167-3
# How it was run: as §1
# CaSho1 = biological target: CaSho1
# How it was run: as §1
# CaSla1-D1-D2 = biological target: CaSla1-D1-D2
# How it was run: as §1
# CaSla1-D3 = biological target: CaSla1-D3
# How it was run: as §1
# ScAbp1 = biological target: ScAbp1
# How it was run: as §1
# ScBbc1 = biological target: ScBbc1
# How it was run: as §1
# ScBem1-D1 = biological target: ScBem1-D1
# How it was run: as §1
# ScBzz1-D1 = biological target: ScBzz1-D1
# How it was run: as §1
# ScBzz1-D2 = biological target: ScBzz1-D2
# How it was run: as §1
# ScCyk3 = biological target: ScCyk3
# How it was run: as §1
# ScFus1 = biological target: ScFus1
# How it was run: as §1
# ScHof1 = biological target: ScHof1
# How it was run: as §1
# ScHse1 = biological target: ScHse1
# How it was run: as §1
# ScLsb1 = biological target: ScLsb1
# How it was run: as §1
# ScLsb2 = biological target: ScLsb2
# How it was run: as §1
# ScLsb3 = biological target: ScLsb3
# How it was run: as §1
# ScLsb4 = biological target: ScLsb4
# How it was run: as §1
# ScMyo3 = biological target: ScMyo3
# How it was run: as §1
# ScMyo5 = biological target: ScMyo5
# How it was run: as §1
# ScNbp2 = biological target: ScNbp2
# How it was run: as §1
# ScPex13 = biological target: ScPex13
# How it was run: as §1
# ScRvs167 = biological target: ScRvs167
# How it was run: as §1
# ScSho1 = biological target: ScSho1
# How it was run: as §1
# ScSla1-D1-D2 = biological target: ScSla1-D1-D2
# How it was run: as §1
# ScSla1-D3 = biological target: ScSla1-D3
# How it was run: as §1
# SpAbp1-D1 = biological target: SpAbp1-D1
# How it was run: as §1
# SpBbc1 = biological target: SpBbc1
# How it was run: as §1
# SpBzz1-D1 = biological target: SpBzz1-D1
# How it was run: as §1
# SpBzz1-D2 = biological target: SpBzz1-D2
# How it was run: as §1
# SpCyk3 = biological target: SpCyk3
# How it was run: as §1
# SpHof1 = biological target: SpHof1
# How it was run: as §1
# SpHof1-2 = biological target: SpHof1-2
# How it was run: as §1
# SpHof1-3 = biological target: SpHof1-3
# How it was run: as §1
# SpHse1 = biological target: SpHse1
# How it was run: as §1
# SpLsb1 = biological target: SpLsb1
# How it was run: as §1
# SpLsb4 = biological target: SpLsb4
# How it was run: as §1
# SpMyo1 = biological target: SpMyo1
# How it was run: as §1
# SpNbp2 = biological target: SpNbp2
# How it was run: as §1
# SpPex13 = biological target: SpPex13
# How it was run: as §1
# SpRvs167 = biological target: SpRvs167
# How it was run: as §1
# SpSla1-D1-D2 = biological target: SpSla1-D1-D2
# How it was run: as §1
# SpSla1-D3 = biological target: SpSla1-D3
# How it was run: as §1
binder,measurement,setting,value
RKNRAPPQRPRFNRE,SPOT peptide array binding signal intensity,AgAbp1,777
same,SPOT peptide array binding signal intensity,AgBbc1,536
same,SPOT peptide array binding signal intensity,AgBem1-D1,379
same,SPOT peptide array binding signal intensity,AgBzz1-D1,248
same,SPOT peptide array binding signal intensity,AgBzz1-D2,220
same,SPOT peptide array binding signal intensity,AgCyk3,7
same,SPOT peptide array binding signal intensity,AgFus1,404
same,SPOT peptide array binding signal intensity,AgHof1,117
same,SPOT peptide array binding signal intensity,AgHse1,469
same,SPOT peptide array binding signal intensity,AgLsb1,267
same,SPOT peptide array binding signal intensity,AgLsb4,71
same,SPOT peptide array binding signal intensity,AgMyo5,2.5
same,SPOT peptide array binding signal intensity,AgNbp2,1890
same,SPOT peptide array binding signal intensity,AgRvs167,8.33
same,SPOT peptide array binding signal intensity,AgSho1,47.5
same,SPOT peptide array binding signal intensity,AgSla1-D1-D2,320
same,SPOT peptide array binding signal intensity,AgSla1-D3,39.2
same,SPOT peptide array binding signal intensity,CaAbp1-D1,976
same,SPOT peptide array binding signal intensity,CaAbp1-D2,788
same,SPOT peptide array binding signal intensity,CaBbc1,945
same,SPOT peptide array binding signal intensity,CaBem1-D1,39
same,SPOT peptide array binding signal intensity,CaBzz1-D1,2100
same,SPOT peptide array binding signal intensity,CaBzz1-D2,1120
same,SPOT peptide array binding signal intensity,CaCyk3,642
same,SPOT peptide array binding signal intensity,CaFus1,706
same,SPOT peptide array binding signal intensity,CaHof1,0.5
same,SPOT peptide array binding signal intensity,CaHse1,89.8
same,SPOT peptide array binding signal intensity,CaLsb1,7
same,SPOT peptide array binding signal intensity,CaLsb4,646
same,SPOT peptide array binding signal intensity,CaMyo5,9.25
same,SPOT peptide array binding signal intensity,CaNbp2,1020
same,SPOT peptide array binding signal intensity,CaRvs167,26.5
same,SPOT peptide array binding signal intensity,CaRvs167-3,28.5
same,SPOT peptide array binding signal intensity,CaSho1,117
same,SPOT peptide array binding signal intensity,CaSla1-D1-D2,752
same,SPOT peptide array binding signal intensity,CaSla1-D3,15
same,SPOT peptide array binding signal intensity,ScAbp1,369
same,SPOT peptide array binding signal intensity,ScBbc1,290
same,SPOT peptide array binding signal intensity,ScBem1-D1,112
same,SPOT peptide array binding signal intensity,ScBzz1-D1,46
same,SPOT peptide array binding signal intensity,ScBzz1-D2,26
same,SPOT peptide array binding signal intensity,ScCyk3,88
same,SPOT peptide array binding signal intensity,ScFus1,209
same,SPOT peptide array binding signal intensity,ScHof1,2.5
same,SPOT peptide array binding signal intensity,ScHse1,761
same,SPOT peptide array binding signal intensity,ScLsb1,162
same,SPOT peptide array binding signal intensity,ScLsb2,196
same,SPOT peptide array binding signal intensity,ScLsb3,622
same,SPOT peptide array binding signal intensity,ScLsb4,34.5
same,SPOT peptide array binding signal intensity,ScMyo3,8.5
same,SPOT peptide array binding signal intensity,ScMyo5,10
same,SPOT peptide array binding signal intensity,ScNbp2,4060
same,SPOT peptide array binding signal intensity,ScPex13,128
same,SPOT peptide array binding signal intensity,ScRvs167,192
same,SPOT peptide array binding signal intensity,ScSho1,979
same,SPOT peptide array binding signal intensity,ScSla1-D1-D2,1390
same,SPOT peptide array binding signal intensity,ScSla1-D3,30.2
same,SPOT peptide array binding signal intensity,SpAbp1-D1,634
same,SPOT peptide array binding signal intensity,SpBbc1,25.5
same,SPOT peptide array binding signal intensity,SpBzz1-D1,707
same,SPOT peptide array binding signal intensity,SpBzz1-D2,23
same,SPOT peptide array binding signal intensity,SpCyk3,9.5
same,SPOT peptide array binding signal intensity,SpHof1,200
same,SPOT peptide array binding signal intensity,SpHof1-2,13.5
same,SPOT peptide array binding signal intensity,SpHof1-3,286
same,SPOT peptide array binding signal intensity,SpHse1,253
same,SPOT peptide array binding signal intensity,SpLsb1,190
same,SPOT peptide array binding signal intensity,SpLsb4,707
same,SPOT peptide array binding signal intensity,SpMyo1,14
same,SPOT peptide array binding signal intensity,SpNbp2,307
same,SPOT peptide array binding signal intensity,SpPex13,32
same,SPOT peptide array binding signal intensity,SpRvs167,67.8
same,SPOT peptide array binding signal intensity,SpSla1-D1-D2,48
same,SPOT peptide array binding signal intensity,SpSla1-D3,7

# Reference: the supplement of paper PMC4466140
